Assay results: the supplement of paper PMC3724861
The entries come from a sample that favours hits as a whole. No count for the full screen is at hand.

system: T1, Caupolican (Caup) homeodomain DNA-binding domain; assay: PBM E-score (8-mer, recovered from the published 9-mer minima) (E-score (dimensionless, -0.5 to 0.5)); Drosophila protein; higher = stronger relative binding preference, active = 0.31 or more
T1 sequence: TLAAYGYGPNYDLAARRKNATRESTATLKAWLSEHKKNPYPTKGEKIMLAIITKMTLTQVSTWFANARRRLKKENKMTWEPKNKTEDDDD
Protocol: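 Protein binding microarray (PBM): in vitro transcribed/translated Caupolican (Caup) homeodomain DNA-binding domain (residues 214-303) applied at 100 nM to a universal 8-mer PBM array (Agilent AMADID 015681). The 8-mer enrichment score (E-score, range -0.5 to 0.5) was computed, and each 9-mer score is the minimum E-score of its two constituent 8-mers. The E-score is the same for a 9-mer and its reverse complement; 0.31 is the stated binding threshold.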

| Sequence | PBM E-score |
| --- | --- |
| GGTTGTCA | 0.331 (active) |
| AACATGGG | 0.351 (active) |
| AGCACATG | 0.164 (inactive) |
| GCTAACAA | 0.192 (inactive) |
| CACGAAAG | 0.0338 (inactive) |
| TCGTACAA | ≥ 0.37 (active) |
| CATGTAGC | 0.332 (active) |
| AGTGTCAC | 0.13 (inactive) |
| GGTGTAAC | 0.205 (inactive) |
| TGTAGACA | ≥ 0.313 (active) |
| AAAGTTGG | 0.0235 (inactive) |
| GATTACTA | 0.184 (inactive) |
| CATTCCAC | -0.0122 (inactive) |
| AGCATATA | 0.119 (inactive) |
| CAACAAGG | 0.338 (active) |
| CGTCCGGC | -0.219 (inactive) |
| ACGTGTCG | 0.301 (inactive) |
| AGGAGTAT | 0.00187 (inactive) |
| GGAGTTAC | 0.0415 (inactive) |
| ACCGACTA | 0.0195 (inactive) |
| GTCGTGGA | -0.0165 (inactive) |
| CGCTTTAC | 0.0463 (inactive) |
| GCCGCCCA | -0.275 (inactive) |
| GAACTACC | 0.0628 (inactive) |

| Sequence | PBM E-score |
| --- | --- |
| AGACATCG | 0.0873 (inactive) |
| CGACGATC | 0.00125 (inactive) |
| CGAGCTCA | -0.105 (inactive) |
| ACAAACCT | 0.0926 (inactive) |
| TACGTGGA | -0.086 (inactive) |
| GTACCGTA | 0.0122 (inactive) |
| ACGATTTG | 0.11 (inactive) |
| AACTACAA | 0.342 (active) |
| CGGGACTC | -0.204 (inactive) |
| AATGACAA | 0.346 (active) |
| CATACCGC | -0.0667 (inactive) |
| CAGGTACG | -0.00719 (inactive) |
| AAGCATCG | -0.00688 (inactive) |
| CAACAAGA | 0.241 (inactive) |
| CGCAATAC | 0.0451 (inactive) |
| GCTTGGAC | -0.0623 (inactive) |
| CTTCAGTC | -0.0898 (inactive) |
| AGTACCAG | 0.0977 (inactive) |
| CAATGTCG | 0.227 (inactive) |
| GTGTTAAA | 0.246 (inactive) |
| AGTTGTAC | 0.308 (inactive) |
| AAAATGTT | 0.249 (inactive) |
| AACGACTG | 0.0234 (inactive) |
| CACTTGGA | 0.0572 (inactive) |

| Sequence | PBM E-score |
| --- | --- |
| AGCACGCC | -0.187 (inactive) |
| GAATCGGA | -0.0551 (inactive) |
| GGTTGTAC | 0.222 (inactive) |
| CCATGCTC | -0.00716 (inactive) |
| ACTATTTG | 0.153 (inactive) |
| AACAACCA | ≥ 0.324 (active) |
| GCAGAAGA | -0.113 (inactive) |
| AGTACTAT | 0.165 (inactive) |
| AGTGTACA | 0.337 (active) |
| CCATATAA | 0.0843 (inactive) |
| ATGTTATG | 0.338 (active) |
| CGCAGGAC | -0.0855 (inactive) |
| TGCACGCA | -0.0359 (inactive) |
| ACTGCGAA | -0.0547 (inactive) |
| CGTTTCCC | -0.165 (inactive) |
| GTACAAAA | 0.323 (active) |
| AGGTATAA | 0.0486 (inactive) |
| AATGCACT | 0.108 (inactive) |
| TGGTACAA | 0.358 (active) |
| GATGGGGC | -0.192 (inactive) |
| CGCAGGTA | -0.0146 (inactive) |
| AGCGAGGG | -0.182 (inactive) |
| AACACATC | 0.202 (inactive) |
| CCTTGTAG | 0.322 (active) |

| Sequence | PBM E-score |
| --- | --- |
| GACAAGCC | 0.212 (inactive) |
| CCTGTATC | 0.125 (inactive) |
| ATGTACAT | ≥ 0.469 (active) |
| CGCTTGTA | 0.313 (active) |
| AAAACATA | 0.284 (inactive) |
| CATGACGC | 0.032 (inactive) |
| GCGTTATA | -0.0159 (inactive) |
| TGATGACA | 0.279 (inactive) |
| CGTGTTTA | 0.319 (active) |
| CGGTAGGC | -0.149 (inactive) |
| CTATCTGA | 0.0431 (inactive) |
| AGCACACA | 0.0184 (inactive) |
| ATACACAG | 0.193 (inactive) |
| AGACGCGC | -0.0474 (inactive) |
| ACCGGTTA | -0.00609 (inactive) |
| AGTTGGGC | -0.15 (inactive) |
| ACGTACAC | 0.333 (active) |
| AGCCTACT | -0.116 (inactive) |
| CTCATGTC | 0.306 (inactive) |
| ATGTTAAG | 0.283 (inactive) |
| AAAGTCGT | 0.0643 (inactive) |
| CACTTACA | 0.243 (inactive) |
| AAGGGTTC | -0.134 (inactive) |
| CAAATGTA | 0.294 (inactive) |

| Sequence | PBM E-score |
| --- | --- |
| CGGTACAA | 0.234 (inactive) |
| CCAAGTAC | 0.0484 (inactive) |
| CTAAATAA | 0.181 (inactive) |
| GCCTCACC | -0.232 (inactive) |
| CACTTGTA | 0.318 (active) |
| GTAACAAC | 0.341 (active) |
| CACACAAC | 0.14 (inactive) |
| GCAAGGTA | 0.0505 (inactive) |
| ATGTTAAA | 0.353 (active) |
| GCCATAAC | 0.0397 (inactive) |
| CCCGAATC | -0.201 (inactive) |
| CTACTACA | 0.305 (inactive) |
| AAGGTTAG | -0.0357 (inactive) |
| ATGATGTG | 0.0894 (inactive) |
| GACACAAC | 0.216 (inactive) |
| CGTAAAAC | -0.0282 (inactive) |
| AAAATTAA | 0.0601 (inactive) |
| AGTGTATC | 0.186 (inactive) |
| ACCAACCC | -0.0241 (inactive) |
| GGATGTTA | 0.204 (inactive) |
| CAGCCCGA | -0.199 (inactive) |
| CAGAACAC | 0.215 (inactive) |
| GATGTAAC | 0.306 (inactive) |
| ATTGCGAC | 0.0529 (inactive) |

| Sequence | PBM E-score |
| --- | --- |
| ACAACACG | 0.387 (active) |
| CATTACAA | 0.288 (inactive) |
| AGTACATC | 0.342 (active) |
| CCGATAAC | 0.0305 (inactive) |
| TCACATGA | 0.182 (inactive) |
| CGTGATAG | -0.0553 (inactive) |
| CAGGGGTA | -0.133 (inactive) |
| ACCTGCAA | -0.023 (inactive) |
| ACAAATGT | ≥ 0.311 (active) |
| AACAAGGA | 0.302 (inactive) |
| AGCGTACC | -0.17 (inactive) |
| AGAACATG | 0.406 (active) |
| AGGTTACA | 0.191 (inactive) |
| CAAACACG | 0.315 (active) |
| GTCAACGA | 0.118 (inactive) |
| CATACATA | 0.286 (inactive) |
| CCGGTAAC | -0.0103 (inactive) |
| CTGTAGTC | 0.0608 (inactive) |
| GCATGGAC | -0.00539 (inactive) |
| GTACAACA | 0.429 (active) |
| GATTGACA | 0.276 (inactive) |
| ATTGTTCA | 0.184 (inactive) |
| CCGTGTAG | 0.286 (inactive) |
| GTGATTCA | 0.0823 (inactive) |

| Sequence | PBM E-score |
| --- | --- |
| GCGGGTAA | -0.02 (inactive) |
| GTGTCAGA | 0.245 (inactive) |
| ACGCGCTC | -0.0722 (inactive) |
| ACGTACAT | 0.337 (active) |
| AGTGCGGA | -0.0562 (inactive) |
| GATTTGCC | -0.0122 (inactive) |
| CTGTCAAC | 0.186 (inactive) |
| ATATTACC | 0.186 (inactive) |
| CTCCAGTC | -0.121 (inactive) |
| GGGCTTTA | -0.186 (inactive) |
| GACATATA | 0.305 (inactive) |
| AACAAGTA | 0.33 (active) |
| AGATACAG | 0.109 (inactive) |
| CTCTGTAA | 0.12 (inactive) |
| GCCCAGCC | -0.262 (inactive) |
| CGTGAACC | -0.0185 (inactive) |
| GCGACAAC | 0.224 (inactive) |
| TGATTGCA | 0.139 (inactive) |
| GTTGTCCA | ≥ 0.336 (active) |
| CCTATGTC | 0.176 (inactive) |
| ATATACAA | ≥ 0.355 (active) |
| CTTGTACC | 0.389 (active) |
| CTTTCCTA | -0.094 (inactive) |
| CCGACAAC | 0.198 (inactive) |

| Sequence | PBM E-score |
| --- | --- |
| ATGTTACA | 0.406 (active) |
| GTTTGTCA | 0.187 (inactive) |
| GCAACATA | 0.204 (inactive) |
| GAACACAA | 0.317 (active) |
| AGGTAATA | 0.0994 (inactive) |
| GAGCTGTA | 0.079 (inactive) |
| ATATAACC | 0.0533 (inactive) |
| CGACAAGC | 0.224 (inactive) |
| CACTCTTC | 0.0141 (inactive) |
| AGCCCTCA | -0.12 (inactive) |
| AACGATGC | -0.051 (inactive) |
| AATATTGG | 0.0704 (inactive) |
| GACATTTA | 0.177 (inactive) |
| ATCAAAGC | -0.0471 (inactive) |
| ATTTGTAA | 0.277 (inactive) |
| TGTGTAAA | 0.318 (active) |
| CATTTGCG | 0.00242 (inactive) |
| AACAACTA | ≥ 0.319 (active) |
| ACGCTGTC | 0.0456 (inactive) |
| AAATGTAC | 0.279 (inactive) |
| CTTATTAC | 0.0885 (inactive) |
| CAAAGTTC | -0.0431 (inactive) |
| CATCTGCG | -0.00421 (inactive) |
| CTATTTAA | -0.0109 (inactive) |

| Sequence | PBM E-score |
| --- | --- |
| ATCGCAAG | -0.0386 (inactive) |
| CGCGGAGA | -0.112 (inactive) |
| CCTGTCTA | 0.0989 (inactive) |
| ATGATGTA | ≥ 0.383 (active) |
| CCATGTTC | 0.368 (active) |
| GACTACAA | 0.222 (inactive) |
| ATATGTAG | 0.297 (inactive) |
| GTGTGTCA | ≥ 0.312 (active) |
| CAGTTCAA | -0.0476 (inactive) |
| GCATCGTA | -0.088 (inactive) |
| ACAATGGC | 0.0838 (inactive) |
| ATACACGC | 0.275 (inactive) |
| AGTGTATA | 0.14 (inactive) |
| AAGTACAG | 0.204 (inactive) |
| ATGTATCC | 0.332 (active) |
| CAATGACC | 0.065 (inactive) |
| ACATAACT | 0.291 (inactive) |
| AACATAAG | 0.268 (inactive) |
| ATATGACA | 0.336 (active) |
| GAATGTCC | 0.145 (inactive) |
| AAGTACGA | 0.113 (inactive) |
| AGTGTAGA | 0.162 (inactive) |
| AGGCCGTA | -0.041 (inactive) |
| ACCAGCTG | -0.0781 (inactive) |

| Sequence | PBM E-score |
| --- | --- |
| ATGTTCAA | 0.327 (active) |
| ACAATGTC | 0.316 (active) |
| TTGTAAAA | 0.275 (inactive) |
| ATGACACC | 0.266 (inactive) |
| CTGAAACC | -0.0654 (inactive) |
| ATGTAAAT | 0.352 (active) |
| TACAAGAA | 0.351 (active) |
| GTCGCTTA | 0.0465 (inactive) |
| CGACCTCC | -0.138 (inactive) |
| ACACCTCT | 0.111 (inactive) |
| ACCGCACA | -0.00685 (inactive) |
| ACTTGTCG | 0.266 (inactive) |
| CCGCATAG | -0.0554 (inactive) |
| AGCCCTTC | -0.22 (inactive) |
| AGATGGTG | -0.0838 (inactive) |
| ATTACGTA | 0.173 (inactive) |
| ATGTTACC | 0.331 (active) |
| AGCGTGTA | 0.355 (active) |
| GCAGCGAC | -0.118 (inactive) |
| GCATACAA | 0.247 (inactive) |
| CTTACATC | 0.296 (inactive) |
| ATCACTAG | 0.138 (inactive) |
